Vc quorum ag = inducers of Vibrio cholerae quorum light production without autoinducers, primary screen, BH1578 luxS cqsA deficient, single point. V. cholerae BH1578 lux reporter, luminescence, 6 h. activation, % at 18.7 µM. 350,000 compounds, 0.16% hits; in the data active = activation mostly above about 9.7%, no sharp cut-off; inconclusive = no clear call, values can overlap the other calls; inactive = mostly below about 3.7%
BJeLR viability = MLPCN primary cell-based screen for lethality selective to Ras in HRASV12 cells; BJeLR (HRASV12) viability, CellTiter-Glo ATP luminescence, 48 h; inhibition, % (test concentration not listed); 300,000 compounds, 0.17% hits; in the data active = inhibition above about 50%; inconclusive = no clear call, values can overlap the other calls
BoNT-F LC inh = BoNT/F light chain protease inhibitors, primary screen, biochemical, flow cytometry, MLPCN library | Multiplex microsphere protease cleavage assay | inhibition, % at 10 µM | 360,000 compounds, 0.22% hits | AID 588497, 2011; in the data active = inhibition above about 35%, passing the limit was not always enough; inconclusive = no clear call, values can overlap the other calls; note: plate controls were buffer without enzyme for full effect and enzyme alone for no effect
Anthrax LF inh2 = Bacillus anthracis LF protease inhibitors, primary screen, biochemical, multiplex microsphere, MLPCN library. multiplex microsphere protease cleavage assay. inhibition, % at 10 µM. 360,000 compounds, 0.12% hits; note: plate controls were buffer without enzyme for full effect and enzyme alone for no effect
BoNT-A LC inh2 = BoNT/A light chain protease inhibitors, primary screen, biochemical, flow cytometry, MLPCN library | multiplex microsphere protease substrate cleavage | inhibition, % at 10 µM | 360,000 compounds, 0.17% hits; note: plate controls were buffer without enzyme for full effect and enzyme alone for no effect
Bead autofluor = counter-screen for toxin protease inhibitors: compound fluorescence | 360,000 compounds, 3.1% hits | fluorescence intensity (test concentration not listed) | compound autofluorescence counterscreen, microsphere flow cytometry; stronger effect = higher value; in the data active = fluorescence intensity above about 16000; inconclusive = no clear call, values can overlap the other calls
An asterisk follows results filed as active; i = inactive; ? = inconclusive; nt = no result shown. A selection: hits, their analogues and other compounds. The true share with any hit is near 3.7%. Cut-off read from the data, not from the text of the source, unless noted: active = inhibition above about 30%; inconclusive = no clear call, values can overlap the other calls; inactive = below that.

SMILES	Vc quorum ag	BJeLR viability	BoNT-F LC inh	Anthrax LF inh2	BoNT-A LC inh2	Bead autofluor
OC[C@@H]1CN(Cc2ccccc2)C[C@H](n2cnc3c(NCc4ccncc4)ncnc32)O1	i	nt	-6.7	-2.0	0.4	2906
COc1cc2c(cc1OC)C1(NCC2)C(=O)Nc2ccccc21 (stereo not drawn)	2.1	-7.2	-5.0	0.4	-1.9	16750*
COc1cccc(N2CN(CCc3ccccc3)CNC2=S)c1	-0.4	-11.3	49.5*	?	7.7	3380
O=C(CSc1nnc2scc(-c3ccccc3)n12)Nc1nsc(-c2ccccc2)n1	-0.3	6.1	2.0	-0.2	0.6	20413*
CC1C(=O)N(Cc2cn(CC3CCCCC3)nn2)CCS(=O)(=O)N1Cc1ccc(-c2ccccc2)cc1 (stereo not drawn)	-0.4	nt	0.9	-8.0	0.0	3860
COc1cc(NC(=O)c2sc3ncn(CC(=O)N4CCCCC4C)c(=O)c3c2C)cc(OC)c1OC (stereo not drawn)	-0.8	nt	-2.7	-4.5	-0.4	3725
O=C(/C=C/c1cccs1)Nc1nc(-c2ccccc2)cs1	-5.3	-1.1	1.5	-3.7	0.9	22955*
CCn1c2ccccc2c2cc(NC(=O)CSc3nnc(-c4ccc(OC)cc4)n3N)ccc21	i	-5.9	-2.3	-2.4	-1.7	24502*
Cc1ccc(Oc2cnc3ccccc3n2)cc1	-4.1	8.6	-2.1	-4.2	?	20600*
O=C(C[n+]1cccc(C(=O)Nc2ccccc2)c1)c1ccccc1	nt	nt	-2.1	6.4	-0.6	6310
CC1=C(C(=O)N(C(C)C)C(C)C)CC(CC(=O)NC2CCCCC2)C(=O)N1Cc1ccc(F)cc1 (stereo not drawn)	nt	nt	-10.8	11.1	-0.4	5911
O=C1CC(=O)C(n2cncn2)C(c2c(F)cccc2Cl)C1 (stereo not drawn)	i	-0.4	4.1	-1.2	2.4	22544*
CC(c1cccs1)N(Cc1ccco1)C(=O)Nc1ccc(Cl)c(Cl)c1 (stereo not drawn)	-1.7	-0.2	-6.1	-5.3	-2.8	17014*
O=C(CSc1nnc(-c2cccnc2)n1Cc1ccco1)Nc1nc(-c2ccc(F)cc2)cs1	12.5	3.4	-0.4	-2.4	0.3	20486*
Cc1ccc(OC(=O)NC2CCS(=O)(=O)C2)cc1C (stereo not drawn)	-0.2	5.2	-2.8	-2.4	-1.6	23723*
Cc1cc2ccccc2c(=O)n1CC(=O)NCC(=O)N1CCN(c2ccccc2)CC1	i	-13.9	-4.6	-2.8	-2.7	23551*
COc1ccc(S(=O)(=O)NC(=O)C2(C)CCN2C(=O)c2c(C)noc2C)cc1 (stereo not drawn)	i	nt	-7.3	-3.0	-0.2	2910
c1ccc(COc2ccc(CNCc3cccs3)cc2)cc1	-0.2	1.4	-15.4	-4.2	-1.7	20591*
Cc1ccc(C(=O)n2cnnc2N)cc1C	nt	-1.9	-3.4	-5.7	-0.7	9712
COc1ncc(-c2ccc(N3C(c4ccc([N+](=O)[O-])cc4)=Cc4ccccc4C3CC(C)=O)cc2)cn1 (stereo not drawn)	nt	nt	9.8	10.4	16.3	6166
Cc1ccc(CNC(=O)CCC(=O)c2cccs2)cc1	i	2.7	1.5	-0.7	1.8	22864*
COc1ccc(CC(=O)O/N=C(\N)c2ccncc2)cc1OC	i	nt	3.6	-3.1	0.5	3717
O=C(Nc1ccccc1F)NC1CCN(Cc2nnnn2Cc2ccc(F)cc2)CC1	i	-5.3	-2.0	0.9	-0.5	23538*
COc1cccc(-c2cnc(C(O)c3ccc(C)c(F)c3)[nH]2)c1 (stereo not drawn)	i	nt	-11.6	-9.2	-1.8	4504
Cc1cc(/C=C2\NC(=S)N(C)C2=O)ccc1N1CCCC1	0.4	1.2	8.6	4.7	4.7	6349
SMILES	Vc quorum ag	BJeLR viability	BoNT-F LC inh	Anthrax LF inh2	BoNT-A LC inh2	Bead autofluor
CC(NC(=O)C(Cc1ccccc1)NC(=O)c1ccccc1)C(=O)O (stereo not drawn)	i	-11.4	-1.2	-0.8	?	22982*
CCNCc1ccc(OCc2cccs2)c(OCC)c1	-0.1	5.8	-2.5	-4.5	-0.5	3113
Cc1ccc(C2CC(=O)Nc3cc4c(cc32)OCO4)o1 (stereo not drawn)	-2.2	-0.9	2.1	-3.4	1.0	23026*
COc1ccc(S(=O)(=O)N(C)C[C@@H]2Oc3cc(Br)ccc3S(=O)(=O)N([C@H](C)CO)C[C@@H]2C)cc1	2.1	nt	-1.0	8.5	0.1	3799
Cc1nc(Cl)c(C#N)cc1-c1ccccc1	4.6	-3.5	-2.0	1.9	0.2	19692*
Cc1cccc(C(=O)O/N=C2\CCSc3ccc(C)cc32)c1	0.1	7.0	nt	nt	nt	nt
O=C(/C=C/c1ccccc1Cl)OCC(=O)N1CCc2ccccc21	-4.5	nt	2.4	-7.4	-0.4	3856
Cc1ccc(NC(=O)NCCCN2CCCC2=O)cc1	-0.2	-6.9	1.2	-1.5	2.3	22287*
Cc1ccc(Nc2c([N+](=O)[O-])cc(C(=O)N3CC(=O)Nc4ccccc43)cc2[N+](=O)[O-])c(C)c1	1.4	-2.6	-6.9	-6.7	-0.7	2763
CCOC(=O)C1(C)CCCN(C(=O)c2ccc(OC)cc2OC)C1 (stereo not drawn)	i	nt	3.6	0.1	0.0	3684
CC(C)Cn1nnc2c(=O)oc3ccccc3c21	4.0	-5.9	-1.8	-2.4	?	24285*
O=C(NCc1ccco1)c1ccc(CS(=O)(=O)c2cccc(C(F)(F)F)c2)o1	-0.2	0.8	-6.0	-10.2	-2.3	22579*
Cc1cc(C)cc(NC(=O)CSc2nnc(-c3ccccc3)n2N)c1	-2.9	-5.7	-12.0	-5.3	-1.0	3152
CCOC(=O)Nc1ccc2c(c1)Nc1ccccc1S2	i	6.8	-3.8	-2.5	?	20181*
O=C(Cc1coc2ccc3ccccc3c12)NCc1ccccc1	0.6	1.4	-2.6	-1.3	-2.1	20707*
CN1C(=O)c2ccc(C(=O)NCc3ccc4c(c3)OCO4)cc2C1=O	-0.3	1.6	-7.3	-0.3	-1.1	2107
CCc1nc2ccc(C(=O)N3CCN(S(=O)(=O)CC)CC3)cn2c1N(C)Cc1cccs1	1.0	nt	-8.1	-1.3	-0.3	3598
O=C(COC(=O)c1n[nH]c2ccccc12)NC(=O)NC1CCCC1	-2.0	nt	-4.9	-2.5	0.0	2964
CCOc1ccccc1NC(=O)c1cc2ccccc2oc1=O	-1.5	-8.2	39.9*	9.9	3.5	3036
N#Cc1c(=O)c2nc(NCc3ccccc3)ncc2n2ccccc12	-1.4	-2.6	-0.3	3.4	0.1	23674*
CCC1(CC)Cc2ccccc2-c2nc(NCCO)[nH]c(=O)c21	i	11.2	7.0	-0.8	3.2	20997*
CCOC(=O)N1CCC(NC(=O)C2CCN(S(=O)(=O)c3cccs3)CC2)CC1	-0.3	0.7	0.6	-2.0	1.0	20126*

Screening results: PubChem, several laboratories
